Common to all, as to settings: mRNA level, 48 h; actives raise or lower the signal
Read-out in test [1]: Cyclin Dependent Kinase Inhibitor 1A (CDKN1A), CDKN1A (gene 1026)
The experiment in a line: LTEA_HepaRG_CDKN1A: Life Technologies and Expression Analysis (LTEA) Assay for Cyclin Dependent Kinase Inhibitor 1A (CDKN1A) using HepaRG (AID 2283450). The procedure, abridged:
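Differentiated HepaRG cells in serum-free induction medium, exposed 48 h in duplicate to eight half-log concentrations up to 100 uM in 0.5% DMSO. mRNA measured by TaqMan qRT-PCR, normalized to ACTB, GAPDH, POLR2A; bidirectional fit versus DMSO.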

Read-out in test [2]: Cyclin D1 (CCND1), CCND1 (gene 595)
The experiment in a line: LTEA_HepaRG_CCND1: Life Technologies and Expression Analysis (LTEA) Assay for Cyclin D1 (CCND1) using HepaRG (AID 2283451).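 On AC50: TaqMan qRT-PCR transcript level normalised to ACTB GAPDH and POLR2A housekeeping genes.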 The procedure, abridged:
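Differentiated HepaRG cells exposed 48 h in serum-free induction medium to eight half-log concentrations from 100 uM top, 0.5% DMSO, duplicates. CCND1 mRNA measured by Fluidigm TaqMan qRT-PCR, normalised to ACTB, GAPDH, POLR2A; bidirectional fit.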

Read-out in test [3]: catalase (CAT), CAT (gene 847)
The experiment in a line: LTEA_HepaRG_CAT: Life Technologies and Expression Analysis (LTEA) Assay for catalase (CAT) using HepaRG (AID 2283452).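 On AC50: TaqMan qRT-PCR signal normalized to ACTB GAPDH and POLR2A housekeeping genes.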 The procedure, abridged: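 Differentiated HepaRG cells in serum-free induction medium were dosed 48 h in duplicate, eight half-log concentrations from 100 uM in 0.5% DMSO. Transcript measured by TaqMan qRT-PCR, normalised to ACTB/GAPDH/POLR2A, fitted bidirectionally against DMSO.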

Read-out in test [4]: flavin-containing dimethylaniline monooxygenases 3 (FMO3), FMO3 (gene 2328)
The experiment in a line: LTEA_HepaRG_FMO3: Life Technologies and Expression Analysis (LTEA) Assay for flavin-containing dimethylaniline monooxygenases 3 (FMO3) using HepaRG (AID 2283453).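 On AC50: FMO3 transcript by TaqMan qRT-PCR normalized to ACTB GAPDH and POLR2A.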 The procedure, abridged:
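HepaRG, 48 h exposure, 8-pt half-log series from 100 uM, 0.5% DMSO vehicle, duplicates; FMO3 transcript by Fluidigm TaqMan qRT-PCR, housekeeping-normalized; gain/loss fit vs DMSO.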

Read-out in test [5]: Cytochrome P450 (CYP1A1), CYP1A1 (gene 1543)
Put plainly: LTEA_HepaRG_CYP1A1: Life Technologies and Expression Analysis (LTEA) Assay for Cytochrome P450 (CYP1A1) using HepaRG (AID 2283454). The procedure, abridged: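 Differentiated human HepaRG cells, after 48 h plating, exposed in duplicate for 48 h in serum-free induction medium to 8 half-log concentrations up to 100 uM in 0.5% DMSO. CYP1A1 mRNA by qRT-PCR, normalized to ACTB/GAPDH/POLR2A; bidirectional fit versus DMSO.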

Read-out in test [6]: CFLAR gene, CFLAR (gene 8837)
The experiment in a line: LTEA_HepaRG_CFLAR: Life Technologies and Expression Analysis (LTEA) Assay for CFLAR gene using HepaRG (AID 2283455). The procedure, abridged: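 HepaRG cells were plated for 48 h, switched to serum-free induction medium, then exposed in duplicate for 48 h to 8 concentrations (top 100 uM, half-log steps, 0.5% DMSO). CFLAR mRNA was measured by qRT-PCR, normalized to ACTB, GAPDH and POLR2A.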

Read-out in test [7]: Forkhead box O1 (FOXO1), FOXO1 (gene 2308)
Put plainly: LTEA_HepaRG_FOXO1: Life Technologies and Expression Analysis (LTEA) Assay for Forkhead box O1 (FOXO1) using HepaRG (AID 2283456). The procedure, abridged: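 Differentiated human HepaRG cells in serum-free induction medium were exposed in duplicate for 48 h to eight half-log concentrations (top 100 uM, 0.5% DMSO). FOXO1 mRNA was measured by TaqMan qRT-PCR, normalised to ACTB, GAPDH and POLR2A, and fitted bidirectionally against DMSO.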

Read-out in test [8]: growth arrest and DNA damage 45 (GADD45A), GADD45A (gene 1647)
The experiment in a line: LTEA_HepaRG_GADD45A: Life Technologies and Expression Analysis (LTEA) Assay for growth arrest and DNA damage 45 (GADD45A) using HepaRG (AID 2283458). The procedure, abridged:
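Differentiated HepaRG cells were exposed in duplicate for 48 h in serum-free induction medium to 8-point half-log concentrations up to 100 uM in 0.5% DMSO. GADD45A mRNA was measured by TaqMan qRT-PCR, normalized to ACTB, GAPDH and POLR2A, with bidirectional fitting versus DMSO.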

Read-out in test [9]: Forkhead box O3 (FOXO3), FOXO3 (gene 2309)
The experiment in a line: LTEA_HepaRG_FOXO3: Life Technologies and Expression Analysis (LTEA) Assay for Forkhead box O3 (FOXO3) using HepaRG (AID 2283459). The procedure, abridged:
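Differentiated human HepaRG cells in serum-free induction medium were exposed in duplicate for 48 h to eight half-log concentrations up to 100 uM in 0.5% DMSO. FOXO3 mRNA was quantified by qRT-PCR, normalized to ACTB, GAPDH and POLR2A, with bidirectional fitting versus DMSO.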

Read-out in test [10]: ABC Transporter (ABCB1), ABCB1 (gene 5243)
Put plainly: LTEA_HepaRG_ABCB1: Life Technologies and Expression Analysis (LTEA) Assay for ABC Transporter (ABCB1) using HepaRG (AID 2283460). The procedure, abridged:
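Differentiated human HepaRG cells, plated 48 h then switched to serum-free induction medium, were exposed in duplicate to eight half-log concentrations up to 100 uM in 0.5% DMSO for 48 h. ABCB1 mRNA was measured by TaqMan qRT-PCR, normalized to ACTB/GAPDH/POLR2A.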

Read-out in test [11]: growth arrest and DNA damage 45 (GADD45B), GADD45B (gene 4616)
The experiment in a line: LTEA_HepaRG_GADD45B: Life Technologies and Expression Analysis (LTEA) Assay for growth arrest and DNA damage 45 (GADD45B) using HepaRG (AID 2283461). The procedure, abridged: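 Differentiated human HepaRG cells in serum-free induction medium exposed 48 h in duplicate to eight concentrations, top 100 uM, half-log steps, 0.5% DMSO. GADD45B mRNA by TaqMan qRT-PCR, normalized to ACTB, GAPDH, POLR2A; bidirectional fit versus DMSO.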

Read-out in test [12]: ABC Transporter (ABCC3), ABCC3 (gene 8714)
The experiment in a line: LTEA_HepaRG_ABCC3: Life Technologies and Expression Analysis (LTEA) Assay for ABC Transporter (ABCC3) using HepaRG (AID 2283462). The procedure, abridged: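 Differentiated human HepaRG cells exposed 48 h in serum-free induction medium, 0.5% DMSO vehicle, 8-point half-log series to 100 uM in duplicate. ABCC3 mRNA by qRT-PCR, normalised to ACTB, GAPDH, POLR2A; bidirectional fit vs DMSO.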

Read-out in test [13]: ABC Transporter (ABCB11), ABCB11 (gene 8647)
The experiment in a line: LTEA_HepaRG_ABCB11: Life Technologies and Expression Analysis (LTEA) Assay for ABC Transporter (ABCB11) using HepaRG (AID 2283463). The procedure, abridged:
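Differentiated human HepaRG cells were exposed for 48 h in serum-free induction medium to eight half-log concentrations up to 100 uM in 0.5% DMSO. ABCB11 mRNA was quantified by qRT-PCR, normalized to ACTB, GAPDH and POLR2A, and fitted bidirectionally versus DMSO.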

Read-out in test [14]: ABC Transporter (ABCC2), ABCC2 (gene 1244)
Put plainly: LTEA_HepaRG_ABCC2: Life Technologies and Expression Analysis (LTEA) Assay for ABC Transporter (ABCC2) using HepaRG (AID 2283464). The procedure, abridged:
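Differentiated HepaRG cells in serum-free induction medium exposed 48 h to eight half-log concentrations up to 100 uM, 0.5% DMSO, in duplicate. ABCC2 mRNA measured by qRT-PCR (TaqMan, Fluidigm), normalized to ACTB, GAPDH and POLR2A. Fitted in both directions against DMSO.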

Read-out in test [15]: Broad substrate specificity ATP-binding cassette transporter ABCG2 (Homo sapiens) (UniProt Q9UNQ0)
The experiment in a line: LTEA_HepaRG_ABCG2: Life Technologies and Expression Analysis (LTEA) Assay for ABC Transporter (ABCG2) using HepaRG (AID 2283465). The procedure, abridged:
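Differentiated HepaRG cells in serum-free induction medium were exposed for 48 h, in duplicate, to eight half-log concentrations up to 100 uM in 0.5% DMSO. ABCG2 mRNA was measured by TaqMan qRT-PCR, normalized to ACTB, GAPDH and POLR2A, and fitted bidirectionally versus DMSO.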

Read-out in test [16]: ATP-citrate lyase (ACLY), ACLY (gene 47)
The experiment in a line: LTEA_HepaRG_ACLY: Life Technologies and Expression Analysis (LTEA) Assay for ATP-citrate lyase (ACLY) using HepaRG (AID 2283466). The procedure, abridged: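 Differentiated human HepaRG cells in serum-free induction medium exposed 48 h, in duplicate, to eight half-log concentrations from 100 uM top in 0.5% DMSO; ACLY mRNA measured by qRT-PCR, normalized to ACTB, GAPDH, POLR2A, fitted bidirectionally versus DMSO.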

Read-out in test [17]: Alkaline Phosphatase, Placental (ALPP) gene, ALPP (gene 250)
Put plainly: LTEA_HepaRG_ALPP: Life Technologies and Expression Analysis (LTEA) Assay for Alkaline Phosphatase, Placental (ALPP) gene using HepaRG (AID 2283468). The procedure, abridged:
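HepaRG cells plated 48 h, then exposed in duplicate for 48 h in serum-free induction medium to 8-point half-log series from 100 uM in 0.5% DMSO. ALPP mRNA by TaqMan qRT-PCR, normalized to ACTB/GAPDH/POLR2A; bidirectional fit versus DMSO.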

Read-out in test [18]: Peroxisomal acyl-coenzyme A oxidase 1 (ACOX1) gene, ACOX1 (gene 51)
Put plainly: LTEA_HepaRG_ACOX1: Life Technologies and Expression Analysis (LTEA) Assay for Peroxisomal acyl-coenzyme A oxidase 1 (ACOX1) gene using HepaRG (AID 2283467). The procedure, abridged:
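Differentiated human HepaRG cells were exposed in duplicate for 48 h in serum-free induction medium to eight half-log concentrations up to 100 uM in 0.5% DMSO. ACOX1 mRNA was then quantified by TaqMan qRT-PCR, normalized to ACTB, GAPDH and POLR2A.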

Read-out in test [19]: Bcl-2 (BAD) gene, BAD (gene 572)
The experiment in a line: LTEA_HepaRG_BAD: Life Technologies and Expression Analysis (LTEA) Assay for Bcl-2 (BAD) gene using HepaRG (AID 2283469). The procedure, abridged: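 Differentiated human HepaRG cells in serum-free induction medium were exposed in duplicate for 48 h to eight concentrations (top 100 uM, half-log steps, 0.5% DMSO). BAD mRNA was quantified by qRT-PCR normalised to ACTB, GAPDH and POLR2A, with bidirectional fitting versus DMSO.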

Activity calls are given as the source filed them. How the source made its calls: active means hit-call score of the fitted dose curve at least 0.9, where 1 is the maximum; inactive means score below 0.9.

Sequence of Broad substrate specificity ATP-binding cassette transporter ABCG2 (Homo sapiens) (Q9UNQ0 whole entry, looked up): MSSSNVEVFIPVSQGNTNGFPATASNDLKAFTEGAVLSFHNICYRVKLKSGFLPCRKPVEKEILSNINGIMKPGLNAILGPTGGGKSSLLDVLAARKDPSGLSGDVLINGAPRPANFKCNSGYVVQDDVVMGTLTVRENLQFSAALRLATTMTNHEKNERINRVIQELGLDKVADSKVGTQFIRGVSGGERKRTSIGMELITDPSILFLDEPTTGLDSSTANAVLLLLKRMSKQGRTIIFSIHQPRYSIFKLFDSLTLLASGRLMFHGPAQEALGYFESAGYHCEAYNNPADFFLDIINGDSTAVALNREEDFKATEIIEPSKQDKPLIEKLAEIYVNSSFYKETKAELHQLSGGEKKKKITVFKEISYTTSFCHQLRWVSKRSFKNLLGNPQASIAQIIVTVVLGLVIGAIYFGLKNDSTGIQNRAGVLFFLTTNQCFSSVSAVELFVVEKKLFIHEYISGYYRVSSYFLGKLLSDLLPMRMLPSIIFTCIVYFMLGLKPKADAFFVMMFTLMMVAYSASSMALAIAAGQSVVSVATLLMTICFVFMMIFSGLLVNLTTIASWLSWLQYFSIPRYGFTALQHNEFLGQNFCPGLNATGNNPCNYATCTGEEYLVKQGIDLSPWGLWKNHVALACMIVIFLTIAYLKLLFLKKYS

As for `NCCOCCOCCN`, the call in [1], in test [2], in test [3], in test [4], in test [6] and in test [7] was inactive. Also, the result in test [8], in [9], in test [10], in [11], in test [12] and in test [13] was inactive. Besides, the compound was classed as inactive in test [14], in test [16] and in [17]. Also, the AC50 was 50000 nM (active) in test [5] and 12100 nM (active) in [15].
Take `Cc1cc(SC2=C(O)C[C@@](CCc3ccc(N)cc3)(C(C)C)OC2=O)c(C(C)(C)C)cc1CO`: the call in [1], in [2], in [3], in test [4], in [6] and in test [7] was inactive. In addition, the compound was called inactive in [8], in test [9], in test [11], in test [12], in test [15] and in [16]. Besides, the compound was called inactive in test [17]. The half-maximal activity concentration (AC50) in test [5] was 29600 nM (active); in test [10], 2440 nM (active); in test [13], 50000 nM (active); in [14], 2160 nM (active).
Turning to `CO[C@@H]1COCC[C@@H]1N[C@@H]1CC[C@@](C(=O)N2CCc3ncc(C(F)(F)F)cc3C2)(C(C)C)C1`, the result in test [1], in test [2], in [3], in [4], in [5] and in [6] was inactive. For the same compound, the result in test [7], in [8], in test [9], in test [10], in test [12] and in [13] was inactive. In addition, the call in test [14], in test [15], in [16], in test [18] and in test [19] was inactive.
Turning to `CC(C)NCC(O)c1ccc(O)c(O)c1` (configuration not stated), the AC50 in [1] is 148 nM (active); in test [2] it was 141 nM (active); in test [3], 200 nM (active); in test [4], 451 nM (active); in [5], 147 nM (active); in test [6], 238 nM (active). The half-maximal activity concentration (AC50) in test [13] is 147 nM (active); in [14], 128 nM (active); in test [15], 156 nM (active); in [16], 182 nM (active); in test [18], 224 nM (active). Moreover, the result in [7], in test [8], in test [10], in test [12] and in test [19] was inactive.

These data come from PubChem BioAssay (EPA / NIEHS).
